# From article PMC7862700, “An all-to-all approach to the identification of sequence-specific readers for epigenetic DNA modifications on cytosine”
# What was measured:
# Assay in all cases: DAPPL (digital affinity profiling via proximity ligation, sequencing); 10 mM Tris-HCl pH 7.5, 50 mM NaCl, 1 mM DTT, 4% glycerol, room temperature, 30 min; GST-TFs on glutathione beads, 16-mer random dsDNA library, 0.1% formaldehyde crosslink after washing; high values mean tight binding
# Details in all cases: protein: recombinant; tags: N-terminal GST; dsDNA, one strand shown
# [1] = biological target: T1, GABPA (Homo sapiens, UniProt Q06546 1-454)
# T1 sequence: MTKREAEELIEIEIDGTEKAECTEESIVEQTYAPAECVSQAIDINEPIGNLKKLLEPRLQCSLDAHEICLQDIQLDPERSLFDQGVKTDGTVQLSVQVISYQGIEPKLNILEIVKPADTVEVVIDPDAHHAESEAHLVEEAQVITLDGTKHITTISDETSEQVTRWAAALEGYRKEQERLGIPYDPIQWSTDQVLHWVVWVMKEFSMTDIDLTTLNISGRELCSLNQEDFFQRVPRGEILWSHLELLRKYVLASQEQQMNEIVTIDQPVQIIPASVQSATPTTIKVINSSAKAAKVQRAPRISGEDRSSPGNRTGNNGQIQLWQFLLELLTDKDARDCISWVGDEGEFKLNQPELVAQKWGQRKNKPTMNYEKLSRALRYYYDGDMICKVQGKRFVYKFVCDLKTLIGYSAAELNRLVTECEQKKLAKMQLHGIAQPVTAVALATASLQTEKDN
# How it was run: (§1)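 Human transcription factors fused to GST were expressed in yeast, captured on glutathione beads, given DNA barcodes and pooled with a GST-only negative control. Pools were incubated with 200 nmole of a 16-mer random double-stranded DNA library in Tris/NaCl/DTT/glycerol buffer at room temperature for 30 min. They were then washed, crosslinked with 0.1% formaldehyde, proximity-ligated (BsaI/T4 ligase, 1 h, 37 °C), PCR-amplified and sequenced on an Illumina NextSeq500. Binding signal is each 6-mer's read frequency for a factor divided by its frequency for the GST control.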
# [2] = biological target: T2, ETV3L (Homo sapiens, UniProt Q6ZN32 1-361)
# T2 sequence: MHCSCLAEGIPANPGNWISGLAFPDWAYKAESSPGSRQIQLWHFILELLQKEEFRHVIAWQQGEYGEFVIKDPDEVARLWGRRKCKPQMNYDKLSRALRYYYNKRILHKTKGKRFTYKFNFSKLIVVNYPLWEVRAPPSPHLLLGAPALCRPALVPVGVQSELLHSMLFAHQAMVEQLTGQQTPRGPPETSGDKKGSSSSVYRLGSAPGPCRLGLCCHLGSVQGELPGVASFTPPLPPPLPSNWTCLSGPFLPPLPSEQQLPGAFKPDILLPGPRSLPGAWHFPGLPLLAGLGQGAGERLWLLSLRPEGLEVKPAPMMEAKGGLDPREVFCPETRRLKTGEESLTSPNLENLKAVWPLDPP
# How it was run: as §1
# [3] = biological target: T3, SPDEF (Homo sapiens, UniProt O95238 1-335)
# T3 sequence: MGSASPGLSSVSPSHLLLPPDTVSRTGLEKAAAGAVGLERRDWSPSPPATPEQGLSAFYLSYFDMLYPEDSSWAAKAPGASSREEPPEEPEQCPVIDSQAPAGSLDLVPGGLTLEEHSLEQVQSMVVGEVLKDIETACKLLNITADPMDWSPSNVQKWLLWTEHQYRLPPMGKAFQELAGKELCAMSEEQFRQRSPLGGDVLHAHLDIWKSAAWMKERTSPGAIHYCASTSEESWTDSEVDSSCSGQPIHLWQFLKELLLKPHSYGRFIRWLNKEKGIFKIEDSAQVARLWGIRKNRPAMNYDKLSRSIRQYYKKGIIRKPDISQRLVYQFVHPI
# How it was run: as §1
# [4] = biological target: T4, ERG (Homo sapiens, UniProt P11308 1-479)
# T4 sequence: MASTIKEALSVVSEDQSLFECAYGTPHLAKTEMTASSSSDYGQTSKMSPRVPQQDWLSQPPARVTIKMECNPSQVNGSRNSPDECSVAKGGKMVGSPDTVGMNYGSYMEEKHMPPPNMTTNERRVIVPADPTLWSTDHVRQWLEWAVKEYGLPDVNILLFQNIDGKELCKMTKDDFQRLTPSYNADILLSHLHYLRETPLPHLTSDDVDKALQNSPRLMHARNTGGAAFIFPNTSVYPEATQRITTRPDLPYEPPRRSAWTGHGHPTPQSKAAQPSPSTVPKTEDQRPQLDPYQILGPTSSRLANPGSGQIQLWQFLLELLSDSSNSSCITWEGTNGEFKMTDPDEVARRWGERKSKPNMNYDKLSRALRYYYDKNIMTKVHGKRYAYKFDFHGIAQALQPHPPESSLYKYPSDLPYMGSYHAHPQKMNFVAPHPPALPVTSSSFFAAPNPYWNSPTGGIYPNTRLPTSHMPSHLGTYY
# How it was run: as §1
# [5] = biological target: SPIB (Homo sapiens, UniProt Q01892 1-262)
# How it was run: as §1
# [6] = biological target: T5, ELK3 (Homo sapiens, UniProt P41970 1-407)
# T5 sequence: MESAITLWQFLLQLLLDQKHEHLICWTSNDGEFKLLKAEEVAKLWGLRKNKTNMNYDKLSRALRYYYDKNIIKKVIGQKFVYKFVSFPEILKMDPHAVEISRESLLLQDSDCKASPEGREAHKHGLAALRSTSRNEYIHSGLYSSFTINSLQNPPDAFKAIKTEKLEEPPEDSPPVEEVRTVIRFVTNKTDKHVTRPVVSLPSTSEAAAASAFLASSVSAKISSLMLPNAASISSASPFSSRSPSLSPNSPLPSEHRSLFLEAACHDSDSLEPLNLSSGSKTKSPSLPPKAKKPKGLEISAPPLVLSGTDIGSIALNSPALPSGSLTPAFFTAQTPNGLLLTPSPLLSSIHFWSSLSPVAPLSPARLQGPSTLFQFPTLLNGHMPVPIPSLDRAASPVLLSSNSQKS
# How it was run: as §1
# [7] = biological target: T6, ERF (Homo sapiens, UniProt P50548 1-548)
# T6 sequence: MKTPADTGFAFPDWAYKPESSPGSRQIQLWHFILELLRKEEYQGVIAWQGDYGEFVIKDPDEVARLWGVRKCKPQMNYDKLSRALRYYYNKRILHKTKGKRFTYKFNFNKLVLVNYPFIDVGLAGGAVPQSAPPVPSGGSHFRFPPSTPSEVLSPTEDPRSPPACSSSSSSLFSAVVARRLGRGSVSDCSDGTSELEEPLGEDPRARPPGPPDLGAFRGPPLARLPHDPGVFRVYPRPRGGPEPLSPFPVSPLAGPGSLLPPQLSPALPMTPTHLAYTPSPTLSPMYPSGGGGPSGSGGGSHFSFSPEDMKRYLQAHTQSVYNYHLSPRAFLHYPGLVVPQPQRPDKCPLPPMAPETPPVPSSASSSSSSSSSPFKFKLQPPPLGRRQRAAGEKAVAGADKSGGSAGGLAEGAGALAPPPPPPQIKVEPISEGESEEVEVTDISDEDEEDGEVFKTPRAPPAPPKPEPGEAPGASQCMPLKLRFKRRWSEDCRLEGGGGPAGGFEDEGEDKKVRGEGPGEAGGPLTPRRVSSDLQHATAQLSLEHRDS
# How it was run: as §1
# [8] = biological target: T7, ETS2 (Homo sapiens, UniProt P15036 1-469)
# T7 sequence: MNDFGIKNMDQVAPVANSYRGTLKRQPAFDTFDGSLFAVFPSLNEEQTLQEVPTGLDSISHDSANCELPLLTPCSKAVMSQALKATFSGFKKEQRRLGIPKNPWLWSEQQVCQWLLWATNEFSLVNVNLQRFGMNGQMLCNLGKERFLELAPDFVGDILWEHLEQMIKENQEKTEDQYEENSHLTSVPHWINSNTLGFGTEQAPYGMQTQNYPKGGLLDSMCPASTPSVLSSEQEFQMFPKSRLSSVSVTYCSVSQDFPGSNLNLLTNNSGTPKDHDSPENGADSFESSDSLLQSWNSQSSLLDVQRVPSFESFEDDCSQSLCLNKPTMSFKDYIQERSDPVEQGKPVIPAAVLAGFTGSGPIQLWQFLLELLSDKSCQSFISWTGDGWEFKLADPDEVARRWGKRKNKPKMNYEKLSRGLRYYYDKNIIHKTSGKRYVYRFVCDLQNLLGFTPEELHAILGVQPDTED
# How it was run: as §1
# [9] = biological target: T8, ETV7 (Homo sapiens, UniProt Q9Y603 1-341)
# T8 sequence: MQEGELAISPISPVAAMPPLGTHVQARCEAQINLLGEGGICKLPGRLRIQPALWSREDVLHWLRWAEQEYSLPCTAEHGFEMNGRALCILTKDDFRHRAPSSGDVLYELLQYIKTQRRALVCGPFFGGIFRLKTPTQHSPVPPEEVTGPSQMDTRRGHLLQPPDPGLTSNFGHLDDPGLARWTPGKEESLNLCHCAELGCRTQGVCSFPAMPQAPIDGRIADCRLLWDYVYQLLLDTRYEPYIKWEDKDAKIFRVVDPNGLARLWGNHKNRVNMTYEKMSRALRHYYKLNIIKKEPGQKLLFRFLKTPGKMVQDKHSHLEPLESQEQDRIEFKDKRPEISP
# How it was run: as §1
# Sequence of SPIB (Q01892 whole entry): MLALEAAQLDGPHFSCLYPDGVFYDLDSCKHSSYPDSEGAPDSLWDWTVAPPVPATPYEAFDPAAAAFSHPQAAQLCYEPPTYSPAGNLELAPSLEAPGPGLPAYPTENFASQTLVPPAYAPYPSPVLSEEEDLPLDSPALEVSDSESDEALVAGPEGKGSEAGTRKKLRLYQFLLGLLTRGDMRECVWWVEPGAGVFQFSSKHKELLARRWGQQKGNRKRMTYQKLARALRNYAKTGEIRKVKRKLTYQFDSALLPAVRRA
sequence,measurement,setting,value
TCGCCA,binding signal,[1],"1 fold enrichment (6-mer frequency, TF over GST control)"
same,binding signal,[2],"1.01 fold enrichment (6-mer frequency, TF over GST control)"
AGCGCA,binding signal,[2],"1.01 fold enrichment (6-mer frequency, TF over GST control)"
TGTAGT,binding signal,[3],"1.03 fold enrichment (6-mer frequency, TF over GST control)"
AAGACA,binding signal,[4],"1 fold enrichment (6-mer frequency, TF over GST control)"
same,binding signal,[5],"1.02 fold enrichment (6-mer frequency, TF over GST control)"
same,binding signal,[6],"1.01 fold enrichment (6-mer frequency, TF over GST control)"
same,binding signal,[7],"1.07 fold enrichment (6-mer frequency, TF over GST control)"
same,binding signal,[2],"1.01 fold enrichment (6-mer frequency, TF over GST control)"
same,binding signal,[8],"1.01 fold enrichment (6-mer frequency, TF over GST control)"
same,binding signal,[9],"1.04 fold enrichment (6-mer frequency, TF over GST control)"
CGCATC,binding signal,[3],"1.02 fold enrichment (6-mer frequency, TF over GST control)"
CGCCGT,binding signal,[1],"1.01 fold enrichment (6-mer frequency, TF over GST control)"
GGTTGC,binding signal,[5],"1 fold enrichment (6-mer frequency, TF over GST control)"
same,binding signal,[2],"1.01 fold enrichment (6-mer frequency, TF over GST control)"
GCAACG,binding signal,[1],"1.03 fold enrichment (6-mer frequency, TF over GST control)"
same,binding signal,[4],"1 fold enrichment (6-mer frequency, TF over GST control)"
same,binding signal,[7],"1.01 fold enrichment (6-mer frequency, TF over GST control)"
GACCCT,binding signal,[7],"1.05 fold enrichment (6-mer frequency, TF over GST control)"
